PubChem BioAssay (NCATS)
Records with an inconclusive call do not appear. Calls of active or inactive are those of the source. Calls follow the shape of the dose curve; as a rule, active = well fitted cell-killing curve with a large enough effect; inconclusive = small, poorly fitted or top-dose-only effect, or effect the other way; inactive = flat fitted curve, though single readings scatter. Where a SMILES comes first, the peptide text is derived from it. The star is where a group is joined. AFC = O=c1cc(C(F)(F)F)c2ccc(N*)cc2o1

Columns and labels:
Experiment in all cases: Primary qHTS to identify gynecologic anti-cancer compounds using libraries of approved drugs and bioactive compounds (AID 1345084); also: nearly all actives have a fitted effect of over 55% in size
C33A = details: Gynecologic cancer cell panel viability, ATPlite luminescence, 48 h; series mostly up to 57.5 µM
Procedure, shortened: (§1)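 In this quantitative HTS, cell killing is estimated from loss of ATP-dependent luciferase light. Cells see five compound concentrations over a 48 h exposure.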

CAOV3 = details: Gynecologic cancer cell panel viability, ATPlite luminescence, 48 h; series mostly up to 57.5 µM
Procedure, shortened: as §1

CASKI = details: Gynecologic cancer cell panel viability, ATPlite luminescence, 48 h; series mostly up to 57.5 µM
Procedure, shortened: as §1

Es-2 = details: Gynecologic cancer cell panel viability, ATPlite luminescence, 48 h; series mostly up to 57.5 µM
Procedure, shortened: as §1

HeLa = details: Gynecologic cancer cell panel viability, ATPlite luminescence, 48 h; series mostly up to 57.5 µM
Procedure, shortened: as §1

Hek293T = details: Gynecologic cancer cell panel viability, ATPlite luminescence, 48 h, control line for the selectivity index; series mostly up to 57.5 µM
Procedure, shortened: as §1

JEG-3 = details: Gynecologic cancer cell panel viability, ATPlite luminescence, 48 h; series mostly up to 57.5 µM
Procedure, shortened: as §1

Measured: Potency

CC1(C)CC[C@]2(C(=O)O)CC[C@]3(C)C(=CCC4[C@@]5(C)CC[C@H](O[C@@H]6O[C@H](C(=O)O)[C@@H](O)[C@H](O)[C@H]6O)C(C)(CO)C5CC[C@]43C)C2C1 (stereo not given in full)
inactive: C33A | CAOV3 | CASKI | Es-2 | HeLa | Hek293T | JEG-3

COc1cc(/C=C/C(=O)OC2CC(OC(C)=O)C(OC(C)=O)C3C2CCC2C(=O)OC(c4ccoc4)CC23C)ccc1O[C@@H]1O[C@H](CO)[C@@H](O)[C@H](O)[C@H]1O (stereo not given in full)
inactive: C33A | CAOV3 | CASKI | Es-2 | HeLa | Hek293T | JEG-3

C=C/C=C/[C@@H]1OC[C@H](/C=C/C=C/C)[C@H]1O
inactive: C33A | CAOV3 | CASKI | Es-2 | HeLa | Hek293T | JEG-3

C=CC(C)(O)CO[C@@H]1O[C@H](CO)[C@@H](O)[C@H](O)[C@H]1O (stereo not given in full)
inactive: C33A | CAOV3 | CASKI | Es-2 | HeLa | Hek293T | JEG-3

CC(=O)N[C@@H](CC(C)C)C(=O)N[C@@H](CCC(=O)O)C(=O)N[C@@H](CCC(=O)O)C(=O)N[C@@H](CC(=O)O)C(=O)Nc1ccc2c(C(F)(F)F)cc(=O)oc2c1 (Ac-LEED-{AFC})
inactive: C33A | CAOV3 | CASKI | Es-2 | HeLa | Hek293T | JEG-3

C[C@@H]1C(=O)O[C@H]2CC34[C@H]5C[C@@H](C(C)(C)C)C36[C@@H](OC(=O)[C@@H]6O)O[C@@]4(C(=O)O5)[C@]21O (stereo not given in full)
inactive: C33A | CAOV3 | CASKI | Es-2 | HeLa | Hek293T | JEG-3

CC(=C/C(=O)O)/C=C/[C@]1(O)[C@@]2(C)CO[C@]1(C)C[C@H](O[C@@H]1O[C@H](CO)[C@@H](O)[C@H](O)[C@H]1O)C2
inactive: C33A | CAOV3 | CASKI | Es-2 | HeLa | Hek293T | JEG-3

COc1cc(C)c(C(=O)O[C@H]2[C@@H](O)[C@H](n3ccc(=O)[nH]c3=O)O[C@@H]2CO)c(OC)c1
inactive: C33A | CAOV3 | CASKI | Es-2 | HeLa | Hek293T | JEG-3

C(#Cc1cccc(CN2CCOCC2)c1)CCN1CCCCC1
inactive: C33A | CAOV3 | CASKI | Es-2 | HeLa | Hek293T | JEG-3

COc1cccc(-n2nc(C(=O)O)cc2-c2ccc(C3CCCCC3)c(Cl)c2)c1
inactive: C33A | CAOV3 | CASKI | Es-2 | HeLa | Hek293T | JEG-3

NC(Cc1c[nH]c2ccccc12)C(=O)NC(CCC(=O)O)C(=O)O (stereo not given)
inactive: C33A | CAOV3 | CASKI | Es-2 | HeLa | Hek293T | JEG-3

OCCc1ccc(O[C@@H]2O[C@H](CO)[C@@H](O)[C@H](O)[C@H]2O)c(O)c1
inactive: C33A | CAOV3 | CASKI | Es-2 | HeLa | Hek293T | JEG-3

CCCOc1ccn2c(C(C)=O)cc(-c3ccccc3S(C)(=O)=O)c2c1
inactive: C33A | CAOV3 | CASKI | Es-2 | HeLa | Hek293T | JEG-3

C[C@]1(O)CC[C@@H]2C(C(=O)O)=CO[C@@H](O[C@@H]3O[C@H](COC(=O)c4ccc(O)cc4)[C@@H](O)[C@H](O)[C@H]3O)[C@@H]21
inactive: C33A | CAOV3 | CASKI | Es-2 | HeLa | Hek293T | JEG-3

O=C(c1ccccn1)c1cnn2c(-c3ccncc3)ccnc12
inactive: C33A | CAOV3 | CASKI | Es-2 | HeLa | Hek293T | JEG-3

C=C1CC[C@@H]2[C@](C)(CO[C@@H]3O[C@H](CO)[C@@H](O)[C@H](O)[C@H]3O)CCC[C@@]2(C)[C@@H]1CCC1=CCOC1=O
inactive: C33A | CAOV3 | CASKI | Es-2 | HeLa | Hek293T | JEG-3

NS(=O)(=O)NCCNc1nonc1C(=Nc1ccc(F)c(Br)c1)NO
inactive: C33A | CAOV3 | CASKI | Es-2 | HeLa | Hek293T | JEG-3

COc1cc(N2CCC(O)CC2)ccc1Nc1cc(Nc2ccccc2S(=O)(=O)C(C)C)c2cc[nH]c2n1
inactive: C33A | CAOV3 | CASKI | Es-2 | HeLa | Hek293T | JEG-3

CC1CCC(=O)CC(O)C(O)CC(=O)O1 (stereo not given)
inactive: C33A | CAOV3 | CASKI | Es-2 | HeLa | Hek293T | JEG-3

CO[C@@H]1COCC[C@@H]1N[C@@H]1CC[C@@](C(=O)N2CCc3ncc(C(F)(F)F)cc3C2)(C(C)C)C1
inactive: C33A | CAOV3 | CASKI | Es-2 | HeLa | Hek293T | JEG-3
